The values below come from PubChem BioAssay.

The source made the active and inactive calls. No rule for the calls is given here.

A word on the inhibition: it is the change of the read-out against control, counted positive when it falls.

The target of this assay is Pantothenate synthetase (Mycobacterium tuberculosis (strain ATCC 25618 / H37Rv)) (UniProt P9WIL5). The assay is described as follows: Recombinant Mtb pantothenate synthetase (PanC) inhibitors, coupled enzyme, confirmatory (AID 375).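 Also: 0% = full reaction with vehicle and 100% = no enzyme background.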 To be noted: coupled enzyme assay; at 10 µM, hits give high values.
Sequence of Pantothenate synthetase (Mycobacterium tuberculosis (strain ATCC 25618 / H37Rv)) (P9WIL5 whole entry, looked up): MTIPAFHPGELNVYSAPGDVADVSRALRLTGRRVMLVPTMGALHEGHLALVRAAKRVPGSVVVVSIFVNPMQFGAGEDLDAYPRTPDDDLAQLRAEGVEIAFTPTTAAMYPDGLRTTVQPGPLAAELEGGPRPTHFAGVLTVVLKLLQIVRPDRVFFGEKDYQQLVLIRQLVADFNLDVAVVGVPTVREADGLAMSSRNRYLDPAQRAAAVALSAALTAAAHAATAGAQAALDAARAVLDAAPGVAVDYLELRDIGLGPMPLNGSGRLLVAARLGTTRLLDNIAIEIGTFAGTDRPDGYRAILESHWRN
For `COc1ccccc1C(=O)n1nc(-c2ccccc2)nc1N`, the inhibition was 2% (inactive).
In the case of `COc1ccc(NC(=O)CSc2nnc(-c3ccccc3)n2N)cc1` it was 0% (inactive).
In the case of `CC(C)(C)c1nnc(NC(=O)C2CCN(c3ncccn3)CC2)s1` it was 1% (inactive).
Regarding `CCn1c(=O)n(CC(=O)NCc2ccccc2OC)c(=O)c2ccccc21`, the inhibition is 12% (inactive).
Turning to `CC(C)CC(=O)N1CCN(S(=O)(=O)c2ccc(F)cc2)CC1`, the inhibition was 0% (inactive).
For `COc1ccc(Cl)cc1N1CC(c2nc3ccccc3[nH]2)CC1=O` (stereo not given) the value was 6% (inactive); for `COc1cc(OC)cc(OCC(O)Cn2cnc(-c3ccccc3)c2)c1` (stereo not given), 0% (inactive).
As to `CC1CN(c2c3c(nc4ncnn24)CCCC3)CC(C)O1` (stereo not given), the inhibition is 2% (inactive).
Take `CCCCCC(=O)N1CC2(C)CN(C(=O)CCCCC)CC(C)(C1)C2=O`: the inhibition was 0% (inactive).
In the case of `O=C(Cn1c(=O)sc2ccccc21)NCCOc1ccccc1F` it was 0% (inactive); in that of `COc1ccc(OC)c(S(=O)(=O)Nc2ccc(O)c3ccccc23)c1`, 8% (inactive).
For `OC1C=CSc2nc3ccccc3n21` (stereo not given) the value was 0% (inactive); for `Cc1nc(N)c(C#N)c(-c2cccnc2)c1C`, 0% (inactive).
For `Nn1c(SCC(=O)Nc2ccc(Oc3ccccc3)cc2)nnc1C1CC1` the value was 7% (inactive); for `CCC(C)(C)n1nnnc1C(c1cc2cc(C)ccc2[nH]c1=O)N1CCCC1` (stereo not given), 8% (inactive).
Take `COCCn1nnnc1C(c1cc2ccc(OC)cc2[nH]c1=O)N1CCc2ccccc2C1` (stereo not given): the inhibition is 0% (inactive).
For `Cc1ccc(S(=O)(=O)N2CCN(C(=O)CN3C(=O)NC4(CCOc5ccccc54)C3=O)CC2)cc1` (stereo not given) the value was 2% (inactive).
On to `C=CCOc1ccc(CN(C)CC(=O)N(CC(C)C)c2c(N)n(CC(C)C)c(=O)[nH]c2=O)cc1`, for which the inhibition was 0% (inactive).
For `COc1ccc(-c2[nH]nc3c2C(c2ccccc2OC(=O)N2CCOCC2)C(C#N)=C(N)O3)cc1` (stereo not given) the value was 5% (inactive).
For `O=C(O)c1c(Cl)c(Cl)c(Cl)c(Cl)c1C(=O)N1CCOCC1` the value was 0% (inactive); for `Cc1nnc(SCc2nc3ccccc3s2)n1-c1ccccc1`, 3% (inactive); for `Cc1cc(C)nc(Sc2ccc3nnc(C(F)(F)C(F)(F)C(F)(F)F)n3n2)n1`, 6% (inactive).
For `CCCCNC(=O)NS(=O)(=O)c1ccc(C)cc1` the value was 0% (inactive).
In the case of `CCOC(=O)c1c(NC(=O)c2nn(CC)cc2Br)c(C#N)cn1-c1ccccc1`, the inhibition was 0% (inactive).
In the case of `O=C(NCC1CCCO1)c1ccc(N2CCCCC2)nc1` (stereo not given) it was 0% (inactive).
For `O=C(O)c1cc2c([nH]c1=O)CCCC2` the value was 8% (inactive).
As to `O=C(NCC(=O)N(c1cnc2ccccc2c1)C(C(=O)NC1CCCC1)c1ccncc1)c1ccco1` (stereo not given), the inhibition is 0% (inactive).
With `COC(=O)C1(C)NC(c2ccco2)C2C(=O)N(c3ccc(C)cc3)C(=O)C21` (stereo not given), the inhibition was 4% (inactive).
In the case of `Cn1c2c(c(=O)[nH]c1=O)C(NC(=O)c1ccco1)(C(F)(F)F)C(=O)N2` (stereo not given), the inhibition was 0% (inactive).
For `O=S(=O)(c1ccc2ccccc2c1)N1CCCCC1` the value was 0% (inactive); for `N#CC1=C(N)n2c(s/c(=C\c3ccco3)c2=O)=C(C#N)C1c1ccco1` (stereo not given), 0% (inactive); for `O=C(Nc1ccc2c(c1)OCO2)c1ccc(Br)c(S(=O)(=O)N2CCCC2)c1`, 1% (inactive).
In the case of `Nc1nc(CN2CCOCC2)cs1` it was 1% (inactive); in that of `c1ccc(CN2C3=NCCCN3c3ccccc32)cc1`, 0% (inactive).
In the case of `Oc1cccc(C=NCc2ccccc2)c1O` it was 0% (inactive).
Turning to `CCc1ccc2[nH]c(=O)c(C(c3nnnn3CC3CCCO3)N3CCCc4ccccc43)cc2c1` (stereo not given), the inhibition was 0% (inactive).
In the case of `CCc1nnc(NC(=O)CSc2nnc(Cc3ccccc3)n2-c2ccc(OC)cc2)s1` it was 7% (inactive); in that of `NC(=O)C1CCN(CC(=O)N2c3ccccc3CCc3ccccc32)CC1`, 0% (inactive); in that of `c1ccc(Nc2ccccc2Nc2ccccn2)nc1`, 0% (inactive).
In the case of `C(#Cc1ccccc1)Cn1nnc2ccccc21` it was 0% (inactive).
